Compound activity from PubChem.
Hits are enriched below; roughly 2.5% of the tested compounds scored in any of these assays.
Cruzain noTriton = qHTS Assay for Promiscuous and Specific Inhibitors of Cruzain (without detergent). purified cruzain, Z-FR-AMC fluorescence, no detergent. Potency, µM, without a hit: max response, negative = inhibition, usual class: inhibitors. 200,000 compounds, 2.3% hits. AID 1476, 2009;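 note: plate controls were enzyme without inhibitor for no effect and buffer without enzyme for full effect; nearly all actives have a fitted effect of over 40% in size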
Target sequence (P25779 123-467 limits assumed): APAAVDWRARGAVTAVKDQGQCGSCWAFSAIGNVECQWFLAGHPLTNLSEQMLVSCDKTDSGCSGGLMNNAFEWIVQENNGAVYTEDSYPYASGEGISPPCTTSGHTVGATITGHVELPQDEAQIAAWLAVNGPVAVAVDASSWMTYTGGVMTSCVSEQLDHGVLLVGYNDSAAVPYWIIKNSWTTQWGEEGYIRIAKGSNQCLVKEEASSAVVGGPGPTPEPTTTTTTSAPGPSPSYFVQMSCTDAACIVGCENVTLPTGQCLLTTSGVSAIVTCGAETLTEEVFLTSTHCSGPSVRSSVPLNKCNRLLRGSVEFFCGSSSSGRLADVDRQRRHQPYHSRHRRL
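Detergent-free condition (0.00005% Triton X-100) in acetate buffer pH 5.5 with DTT. 1.5 nM enzyme and compound were pre-mixed 15 min, then 2 uM Z-FR-AMC substrate added; reaction progress from fluorescence change between first and third reads (60 s).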
Cruzain inh Det = qHTS Assay for Promiscuous and Specific Inhibitors of Cruzain (with detergent). Potency, µM, for inactives: max response, negative = inhibition, hits mostly inhibitors. AID 1478, 2009. purified cruzain, Z-FR-AMC fluorescence, 0.01% Triton. 200,000 compounds, 0.43% hits. Cruzipain (Trypanosoma cruzi), P25779;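 note: plate controls were neutral wells for no effect and buffer without enzyme for full effect; nearly all actives have a fitted effect of over 40% in size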
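Detergent-containing run (0.01% Triton X-100) in acetate buffer pH 5.5 with 5 mM DTT: enzyme at 1.5 nM final, 15 min compound preincubation at room temperature, then 2 uM Z-FR-AMC substrate. Activity taken as 60 s fluorescence increase at 360/450 nm.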
Active calls of the source: *; ? = inconclusive. Calls come from the whole dose curve; as a rule, active = well fitted curve in the direction sought with a large enough effect; inconclusive = small, poorly fitted or top-dose-only effect, or another doubt; inactive = no such curve, though single readings can be large; an effect the other way counts as inactive or inconclusive. Potency is the fitted concentration of half-maximal effect.

SMILES | Cruzain noTriton | Cruzain inh Det
CC(=O)c1ccc(NC(=O)CCc2c(C)nn(-c3ccc4nncn4n3)c2C)cc1 | -9% | -1%
O=C(COC(=O)CNC(=O)c1ccccc1F)Nc1ccc2c(c1)OCCO2 | 3.2µM* | 8.9µM*
O=C(O)c1ccc(COc2c(F)c(F)c(F)c(F)c2F)o1 | 16µM* | 28µM*
COc1cccc(-c2nc3c(c(SCc4ccccc4)n2)Cc2c(CO)cnc(C)c2O3)c1 | 8% | -4%
Cc1ccc(Cl)cc1NC(=O)c1cc(-c2ccc3c(c2)OCCO3)on1 | -16% | -3%
O=C(Nc1ccccc1-c1nnn(CC(=O)N2CCCc3ccccc32)n1)c1ccco1 | ? | 0%
COc1ccc(-c2nn3c(-c4ccccn4)nnc3s2)cc1OC | -13% | -5%
COC(=O)c1sc(-c2ccccc2)cc1NC(=O)Nc1ccccc1Cl | 10µM* | 4%
O=C(/C=C1\SC(=O)N(CC(=O)Nc2ccc(Cl)cc2)C1=O)Nc1ccc(F)cc1 | ? | -3%
CC(C)(C)C1CCc2onc(C(=O)Nc3sc4c(c3C(N)=O)CCCC4)c2C1 (configuration not stated) | -4% | -7%
COc1cc2c(C=O)c3c4c(cc(OC)c(OC)c4c2cc1OC)CCN3C | ? | -3%
Cn1cnc2c(=O)oc3ccc(S(=O)(=O)N4CCN(c5ccccc5F)CC4)cc3c21 | 11% | -1%
COc1ccc(-n2nnc(-c3nsc(NC(=O)c4cccc(C)c4)n3)c2C)cc1OC | 15% | -4%
CC1(C)CC2CC(C)(CN2C(=O)COC(=O)c2cc(Cl)cc(Cl)c2N)C1 (configuration not stated) | 0% | -8%
O=C(O)C[C@H]1OCC=C2C[N@@+]3([O-])CC[C@]45c6ccccc6N[C@@H]4[C@@H]1[C@H]2C[C@H]53 | 1% | 6%
CC1=C(C)CS(=O)N(c2ccc(S(N)(=O)=O)cc2)C1 (configuration not stated) | 16µM* | 16µM*
Cc1nn2c(=O)cc(COC(=O)c3ccc(NC(=O)c4cccc(Br)c4)cc3)nc2s1 | -11% | -1%
COc1ccccc1Cc1nc2ccccc2nc1SCC(=O)NCc1ccc(F)cc1 | -10% | 2%
O=C(CSc1nnc(-c2ccc(Cl)cc2)c(-c2ccc(Cl)cc2)n1)NC1CCCC1 | -9% | -8%
COc1ccccc1NC(=O)c1sc(NC(=O)c2ccco2)c(C#N)c1C | -5% | -2%
Cc1ccc2nc(SC(C)C(=O)NC3CCCc4ccccc43)[nH]c2c1 (configuration not stated) | -9% | 10µM*
O=C(Nc1ccc(Br)cc1F)c1ccc2nc(CCc3ccccc3)oc2c1 | 10% | -1%
Cc1nc(NC(=O)c2ccccc2)sc1-c1csc(Nc2ccc(Cl)cc2Cl)n1 | 7.9µM* | 0%
Cc1ccc(C)c(NC(=O)Cn2ncc3c(C)n(Cc4ccc(F)cc4)c(C)c3c2=O)c1 | 10% | -3%
Cc1nc(C)c(-c2csc(NCc3ccco3)n2)s1 | -8% | -7%
SMILES | Cruzain noTriton | Cruzain inh Det
O=C(COC(=O)/C=C/c1ccc(OC(F)F)cc1)Nc1ccc(S(=O)(=O)N2CCCC2)cc1 | -1% | -3%
COc1ccc(-c2csc3nc(-c4cccnc4)nc(Cl)c23)cc1OC | -13% | 13µM*
CCOc1ccc(CCNC(=O)NCc2noc3ccc(C)cc23)cc1 | -4% | -3%
O=C(Nc1sc2c(c1-c1nc3ccccc3[nH]1)CCCC2)C1CCCC1 | 13µM* | -5%
CN(C)c1ccc(-c2cc(Nc3ccc(F)cc3)ncn2)cc1 | -18% | -10%
c1cc2c3c(c1)ccc1cccc(c13)C2 | -4% | 3%
COc1ccc(OC)c(NC(=O)c2ccc3c(c2)c(C)c(C)n3Cc2ccc(F)cc2)c1 | 5µM* | 1%
COc1ccc(C2CC(=O)c3c([nH]c(C(=O)OCc4ccccc4)c3C)C2)cc1OC (configuration not stated) | 5% | -2%
Cc1sc2nc(SCc3nc(-c4ccccc4)no3)n(-c3ccccc3)c(=O)c2c1C | 25µM* | -3%
CCOc1ccc(NC(=O)CSc2ncc(S(=O)(=O)c3ccc(F)c(C)c3)c(=O)[nH]2)cc1 | ? | -14%
COc1ccc2c(c1)-c1nc(NC(=O)c3ccc(OC)c(Br)c3)sc1CC2 | 10µM* | -8%
CCOC(=O)c1[nH]c2ccc(Cl)cc2c1NC(=O)c1nonc1C | 10µM* | -2%
Fc1ccc(-n2ncc3c(NCCCn4ccnc4)ncnc32)cc1 | 2% | 0%
COc1cc(-c2noc(CN3CCN(c4cccc(Cl)c4)CC3)n2)cc(OC)c1OC | -8% | 1%
O=C(N/N=C/c1ccccc1[N+](=O)[O-])c1ccc(COc2ccccc2-c2ccccc2)cc1 | 13µM* | -5%
CN1C(=O)/C(=C/c2cc(N=Nc3ccccc3)ccc2O)SC1=S | 16µM* | -5%
COc1ccc(S(=O)(=O)c2c(Nc3ccccc3F)sc(C(=O)c3cccc(OC)c3)c2N)cc1 | 13µM* | -1%
